The record followed here is PubChem BioAssay (Tox21).

Inconclusive results are not listed. Where a call stands in place of a potency, no number is given. The source made the active and inactive calls. Calls follow the shape of the dose curve; as a rule, active = well fitted cell-killing curve with a large enough effect in the repeat runs; inconclusive = weak or mixed curves, or effect the other way; inactive = flat fitted curve, though single readings scatter.
Potency is read from the fitted curve at half-maximal effect.

This experiment is described as follows: cAMP Responsive Elements (CRE) small molecule antagonists, cell-based qHTS assay: qHTS cell viability counter screen (AID 2060913). Also: nearly all actives have a fitted effect of over 40% in size. The settings on record: CRE-bla HEK293T viability, CellTiter-Glo luminescence, 5 h; series mostly up to 92.4 µM. A digest of the protocol: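 Viability of NKH477-stimulated (0.25 uM final) CRE-bla HEK293T cells is measured by CellTiter-Glo luminescence following 3 hrs compound exposure at 37 C.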
A general note: qHTS replaces the single test concentration by a dilution series.
`Clc1ccc(CCC(Cn2ccnc2)Sc2c(Cl)cccc2Cl)cc1` (stereo not given): the Potency result was “inactive”. In the case of `COC(=O)c1ccccc1S(=O)(=O)NC(=O)Nc1nc(C)nc(OC)n1`, the Potency entry is “inactive”. As to `O=[N+]([O-])c1ccc(O)c([N+](=O)[O-])c1`, the Potency is 54.5 µM (active). In the case of `C=CCOC(Cn1ccnc1)c1ccc(Cl)cc1Cl` (stereo not given), the Potency result is “inactive”. As to `O.O.O.O.O.O.O.O=S(=O)([O-])[O-].[Co+2]`, the Potency result was “inactive”.

Regarding `O=C(NC(=O)c1c(F)cccc1F)Nc1ccc(OC(F)(F)C(F)OC(F)(F)F)c(Cl)c1` (stereo not given), the Potency result was “inactive”. For the molecule `CCOP(=O)(NC(C)C)Oc1ccc(SC)c(C)c1` (stereo not given), the Potency result is “inactive”. On to `Cc1ccc(N=CN(C)C=Nc2ccc(C)cc2C)c(C)c1`, for which the Potency entry is “inactive”.

Regarding `C#C[C@]1(O)CC[C@H]2[C@@H]3CCC4=CC(=O)CCC4=C3C=C[C@@]21CC`, the Potency entry was “inactive”.

Turning to `O=NN1CCCCC1`, the Potency entry is “inactive”.

For `ClC1=C(Cl)[C@]2(Cl)[C@@H]3[C@H]4C[C@H]([C@@H]5O[C@H]45)[C@@H]3[C@@]1(Cl)C2(Cl)Cl`, the Potency entry was “inactive”. Regarding `CC(O)CN(CC(C)O)CC(C)O` (stereo not given), the Potency entry is “inactive”. Then `CCCCc1c(C)nc(NCC)nc1OS(=O)(=O)N(C)C`, with “inactive”; and `COP(=O)(OC)C(O)C(Cl)(Cl)Cl` (stereo not given), with “inactive”; and `CCSCc1ccccc1OC(=O)NC`, with “inactive”. Then `O=NN1CCNCC1`, with “inactive”; and `CCC1CCC(=O)O1` (stereo not given), with “inactive”. For `CN1CC[C@]23c4c5ccc(O)c4O[C@H]2[C@@H](O)CC[C@H]3[C@H]1C5`, the Potency entry was “inactive”.

As to `O=S(=O)(c1ccc(Cl)cc1)c1ccc(Cl)cc1`, the Potency result is “inactive”. Consider `CCOC(=O)NC(=S)Nc1ccccc1NC(=S)NC(=O)OCC`, for which the Potency result is “inactive”.

`Fc1cc(Br)ccc1CBr`: the Potency entry was “inactive”. Take `S=C=Nc1cccc2ccccc12`: the Potency entry is “inactive”. Turning to `Clc1cc(Cl)c(-c2cc(Cl)c(Cl)cc2Cl)cc1Cl`, the Potency result is “inactive”. For the molecule `C1=CCC=C1`, the Potency result was “inactive”. Then `CCCCCCCc1ccc(O)cc1`, with “inactive”; and `Cc1nc2ccccc2c(=O)n1-c1ccccc1Cl`, with “inactive”. `ClCCBr`: the Potency result is “inactive”. With `Clc1ccc(C2(Cn3cncn3)OCCO2)c(Cl)c1`, the Potency entry was “inactive”.

Regarding `CNC(=O)Oc1c(C(C)(C)C)cc(C)cc1C(C)(C)C`, the Potency entry was “inactive”.

Take `Oc1ccc2c3c1O[C@H]1[C@@H](O)C=C[C@H]4[C@@H](C2)NCC[C@@]341`: the Potency entry was “inactive”. As for `CCCCCCCCP(=O)(O)O`, the Potency entry was “inactive”. Take `COc1cc(OC)c(OC)cc1C=O`: the Potency result was “inactive”. Take `O=C(O)C(Cl)Br` (stereo not given): the Potency entry is “inactive”. Consider `O=[N+]([O-])c1c(Cl)c(Cl)cc(Cl)c1Cl`, for which the Potency entry is “inactive”. Regarding `C1CCNCC1`, the Potency result is “inactive”. For the molecule `CCN(CC)C(=O)/C(Cl)=C(\C)OP(=O)(OC)OC`, the Potency entry was “inactive”. `CC(O)C(=O)[O][Hg][c]1ccccc1` (stereo not given): the Potency was 12.2 µM (active).

Regarding `c1ccc2nc(N3CCNCC3)ccc2c1`, the Potency entry is “inactive”. Take `CC(Cl)C(C)Cl` (stereo not given): the Potency entry is “inactive”. Take `CCNc1nc(NC(C)C)nc(OC)n1`: the Potency entry is “inactive”.
